Reference: PubChem BioAssay (Tox21)
Results filed as inconclusive are left out. Activity calls are given as the source filed them. Calls follow the shape of the dose curve; as a rule, active = well fitted curve in the direction sought with a large enough effect in the repeat runs; inconclusive = weak or mixed curves; inactive = no such curve, though single readings can be large; an effect the other way counts as inactive or inconclusive.

Legend:
[1] = A CellTox Green Cytotoxicity Assay to monitor cytotoxicity in HEK293 cells - 40 hour (AID 1224871); also: nearly all actives have a fitted effect of over 45% in size
Outline: (§1)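 HEK293 cells premixed with CellTox Green dye were seeded at 600 cells/well and left 5 h at 37 C/5% CO2 before pin transfer of 23 nL compound in DMSO. Fluorescence from dye bound to dead-cell DNA was read during 40 h treatment.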

[2] = qHTS RealTime-Glo MT Cell Viability Assay in HEK293 cells - 16 hour (AID 1224872); also: top concentration of the series differs between compounds; nearly all actives have a fitted effect of over 50% in size
Outline: (§2)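 HEK293 cells seeded with NanoLuc/prosubstrate reagent, rested 5 h at 37 C, then dosed and kept at 37 C up to 40 h. Nonlytic real-time luminescence from viable cells read at 0, 8, 16, 24, 32 and 40 h.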

[3] = qHTS RealTime-Glo MT Cell Viability Assay in HEK293 cells - 40 hour (AID 1224874); conditions: RealTime-Glo luminescence; max response: active compounds read low; also: nearly all actives have a fitted effect of over 50% in size
Outline: (§3)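 HEK293 cells mixed with RealTime-Glo reagents (NanoLuc plus cell-permeant prosubstrate) at 600 cells/well, preincubated 5 h at 37 C/5% CO2, then given 23 nL compound in DMSO. Nonlytic luminescence from viable cells was read at 0, 8, 16, 24, 32 and 40 h.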

[4] = A CellTox Green Cytotoxicity Assay to monitor cytotoxicity in HEK293 cells - 24 hour (AID 1224875); also: series mostly up to about 77 µM; nearly all actives have a fitted effect of over 45% in size
Outline: as §1

[5] = A CellTox Green Cytotoxicity Assay to monitor cytotoxicity in HepG2 cells - 16 hour (AID 1224876); also: nearly all actives have a fitted effect of over 45% in size
Outline: (§4)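 HepG2 cells were seeded together with the CellTox Green dye at 600 cells/well, left 5 h at 37 C/5% CO2, then given compounds in DMSO. Fluorescence from dye bound to dead-cell DNA was read repeatedly over 40 h of treatment at 37 C.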

[6] = qHTS RealTime-Glo MT Cell Viability Assay in HepG2 cells - 32 hour (AID 1224877); also: nearly all actives have a fitted effect of over 55% in size
Outline: (§5)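 HepG2 cells (600/well) were dispensed with RealTime-Glo reagents, incubated 5 h at 37 °C, then treated with compounds in DMSO for up to 40 h. Nonlytic NanoLuc luminescence reflecting viable cells was read at each stated time point.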

[7] = A CellTox Green Cytotoxicity Assay to monitor cytotoxicity in HepG2 cells - 24 hour (AID 1224878); also: nearly all actives have a fitted effect of over 45% in size
Outline: as §4

[8] = A CellTox Green Cytotoxicity Assay to monitor cytotoxicity in HepG2 cells - 40 hour (AID 1224879); also: nearly all actives have a fitted effect of over 40% in size
Outline: as §4

[9] = qHTS RealTime-Glo MT Cell Viability Assay in HEK293 cells - 0 hour (AID 1224880)
Outline: as §3

[10] = A CellTox Green Cytotoxicity Assay to monitor cytotoxicity in HEK293 cells - 32 hour (AID 1224881); also: nearly all actives have a fitted effect of over 40% in size
Outline: as §1

[11] = A CellTox Green Cytotoxicity Assay to monitor cytotoxicity in HepG2 cells - 0 hour (AID 1224882); also: nearly all actives have a fitted effect of over 35% in size
Outline: as §4

[12] = A CellTox Green Cytotoxicity Assay to monitor cytotoxicity in HepG2 cells - 32 hour (AID 1224883); also: nearly all actives have a fitted effect of over 50% in size
Outline: as §4

[13] = A CellTox Green Cytotoxicity Assay to monitor cytotoxicity in HEK293 cells - 8 hour (AID 1224884); also: nearly all actives have a fitted effect of over 35% in size
Outline: as §1

[14] = qHTS RealTime-Glo MT Cell Viability Assay in HepG2 cells - 16 hour (AID 1224885); also: nearly all actives have a fitted effect of over 50% in size
Outline: as §5

[15] = qHTS RealTime-Glo MT Cell Viability Assay in HEK293 cells - 24 hour (AID 1224886)
Outline: as §2

[16] = qHTS RealTime-Glo MT Cell Viability Assay in HEK293 cells - 8 hour (AID 1224887)
Outline: as §3

[17] = A CellTox Green Cytotoxicity Assay to monitor cytotoxicity in HEK293 cells - 16 hour (AID 1224888); also: nearly all actives have a fitted effect of over 35% in size
Outline: as §1

[18] = qHTS RealTime-Glo MT Cell Viability Assay in HepG2 cells - 0 hour (AID 1224889); also: nearly all actives have a fitted effect of over 50% in size
Outline: as §5

[19] = A CellTox Green Cytotoxicity Assay to monitor cytotoxicity in HepG2 cells - 8 hour (AID 1224890); also: nearly all actives have a fitted effect of over 45% in size
Outline: as §4

[20] = qHTS RealTime-Glo MT Cell Viability Assay in HepG2 cells - 8 hour (AID 1224873); also: nearly all actives have a fitted effect of over 55% in size
Outline: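 HepG2 cells (600/well) mixed with RealTime-Glo MT reagent, settled 5 h at 37 C/5% CO2 before compound addition. Nonlytic NanoLuc luminescence from viable-cell prosubstrate reduction read repeatedly during 40 h treatment at 37 C.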
% is scaled to controls: 0 for no effect and ±100 for the full control effect.

CC(C)N1C(=O)c2ccccc2C1=O
inactive: Potency [1] | Potency [2] | max response [3] 4.79% | Potency [4] | Potency [5] | Potency [6] | Potency [7] | Potency [8] | outcome [9] | Potency [10] | Potency [11] | Potency [12] | Potency [13] | outcome [14] | Potency [15] | Potency [16] | Potency [17] | Potency [18] | Potency [19]

CCOC(=O)Cn1c(=O)sc2cccc(Cl)c21
inactive: Potency [1] | Potency [2] | max response [3] -10.9% | Potency [4] | Potency [5] | Potency [6] | Potency [7] | Potency [8] | outcome [9] | Potency [10] | Potency [11] | Potency [12] | Potency [15] | Potency [16] | Potency [17] | Potency [18] | Potency [19]

OCC(O)[C@@H](O)[C@H](O)[C@H](O)CO[C@H]1O[C@H](CO)[C@@H](O)[C@H](O)[C@H]1O (some centres undefined)
inactive: Potency [1] | Potency [2] | max response [3] -0.563% | Potency [4] | Potency [5] | Potency [6] | Potency [7] | Potency [8] | outcome [9] | Potency [10] | Potency [11] | Potency [12] | Potency [13] | outcome [14] | Potency [15] | Potency [16] | Potency [17] | Potency [18] | Potency [19]

O=C(O)C(O)[C@H](O)[C@@H](O)[C@H](O)[C@H](O)CO (some centres undefined)
inactive: Potency [1] | Potency [2] | outcome [20] | Potency [4] | Potency [5] | Potency [6] | Potency [7] | Potency [8] | outcome [9] | Potency [10] | Potency [11] | Potency [12] | Potency [13] | outcome [14] | Potency [15] | Potency [16] | Potency [17] | Potency [18]

CC(C)[N+](C)(C)CC(O)COc1cccc2ccccc12 (centres undefined)
inactive: Potency [1] | Potency [2] | outcome [20] | max response [3] 6.37% | Potency [4] | Potency [5] | Potency [8] | outcome [9] | Potency [10] | Potency [11] | Potency [12] | Potency [13] | outcome [14] | Potency [15] | Potency [16] | Potency [17] | Potency [18] | Potency [19]

CCC(C(=O)NC(N)=O)c1ccccc1 (centres undefined)
inactive: Potency [1] | Potency [2] | max response [3] 5.63% | Potency [4] | Potency [5] | Potency [6] | Potency [7] | Potency [8] | outcome [9] | Potency [10] | Potency [11] | Potency [12] | Potency [13] | outcome [14] | Potency [15] | Potency [16] | Potency [17] | Potency [18] | Potency [19]

C=C(C)[C@@H]1CCC2=CC(=O)C[C@@H](C)[C@]2(C)C1
inactive: Potency [1] | Potency [2] | outcome [20] | max response [3] 3.58% | Potency [4] | Potency [6] | outcome [9] | Potency [10] | Potency [11] | Potency [13] | outcome [14] | Potency [15] | Potency [16] | Potency [17] | Potency [18] | Potency [19]

CCCCN(CCO)CCO
inactive: Potency [1] | Potency [2] | max response [3] 19% | Potency [4] | Potency [5] | Potency [6] | Potency [7] | Potency [8] | outcome [9] | Potency [10] | Potency [11] | Potency [12] | Potency [13] | outcome [14] | Potency [15] | Potency [16] | Potency [18] | Potency [19]

COC(=O)c1ccc(C(=O)OC)c(C(=O)OC)c1
inactive: Potency [1] | Potency [2] | outcome [20] | max response [3] 1.35% | Potency [4] | Potency [5] | outcome [9] | Potency [10] | Potency [11] | Potency [13] | outcome [14] | Potency [15] | Potency [16] | Potency [18] | Potency [19]

CCCCCCC(=O)OCC
inactive: Potency [1] | Potency [2] | outcome [20] | max response [3] 14.5% | Potency [4] | Potency [5] | Potency [8] | outcome [9] | Potency [10] | Potency [11] | outcome [14] | Potency [15] | Potency [17] | Potency [18] | Potency [19]

C#CC(O)CCCCC (centres undefined)
inactive: Potency [1] | Potency [2] | outcome [20] | max response [3] 8.88% | Potency [4] | Potency [5] | Potency [7] | Potency [8] | outcome [9] | Potency [10] | Potency [11] | outcome [14] | Potency [15] | Potency [16] | Potency [17] | Potency [18] | Potency [19]

CCCCNc1ccccc1
inactive: Potency [1] | Potency [2] | max response [3] 2.6% | Potency [4] | Potency [5] | Potency [6] | Potency [7] | Potency [8] | outcome [9] | Potency [10] | Potency [11] | Potency [12] | outcome [14] | Potency [15] | Potency [16] | Potency [17] | Potency [18] | Potency [19]

N#CC1(O)CCCCC1
inactive: Potency [1] | Potency [2] | outcome [20] | max response [3] -16.1% | Potency [4] | Potency [5] | Potency [7] | Potency [8] | outcome [9] | Potency [10] | Potency [11] | Potency [13] | outcome [14] | Potency [15] | Potency [16] | Potency [18] | Potency [19]

C#CC(C)(O)CC(C)C (centres undefined)
inactive: Potency [1] | Potency [2] | outcome [20] | max response [3] 22.3% | Potency [4] | Potency [5] | Potency [7] | Potency [8] | outcome [9] | Potency [10] | Potency [11] | Potency [12] | outcome [14] | Potency [15] | Potency [16] | Potency [17] | Potency [18] | Potency [19]
